Results filed as inconclusive are left out. Entries that show only a call come without a potency. The source made the active and inactive calls. Calls follow the shape of the full dose curve.
Potency is read from the fitted curve at half-maximal effect.

Muscarinic acetylcholine receptor M1 (Homo sapiens), sequence (P11229 whole entry, looked up): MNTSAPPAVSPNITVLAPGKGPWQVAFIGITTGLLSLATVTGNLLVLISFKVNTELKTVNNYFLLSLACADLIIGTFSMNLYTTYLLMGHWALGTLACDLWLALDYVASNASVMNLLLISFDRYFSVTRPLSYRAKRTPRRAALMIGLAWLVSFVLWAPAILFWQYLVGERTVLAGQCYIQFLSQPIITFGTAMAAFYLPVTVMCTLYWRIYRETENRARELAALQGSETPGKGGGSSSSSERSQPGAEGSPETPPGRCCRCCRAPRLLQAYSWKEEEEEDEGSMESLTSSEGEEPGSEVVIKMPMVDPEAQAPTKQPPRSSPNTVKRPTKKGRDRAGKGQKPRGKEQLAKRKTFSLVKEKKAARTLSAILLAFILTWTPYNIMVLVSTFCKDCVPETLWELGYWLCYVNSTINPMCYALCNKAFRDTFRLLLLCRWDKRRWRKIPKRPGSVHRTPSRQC

The target in the experiment is Muscarinic acetylcholine receptor M1 (Homo sapiens) (UniProt P11229). The experiment is described as follows: Cholinergic receptor muscarinic 1 (CHRM1) small molecule antagonists, cell-based qHTS assay (AID 1963588). Also: nearly all actives have a fitted effect of over 40% in size. The conditions noted are these: CHRM1-CHO antagonist mode, calcium flux fluorescence; series mostly up to 61.5 µM. From the text:
National Center for Advancing Translational Sciences [NCATS]
Division of Preclinical Innovation [DPI]
U.S. Environmental Protection Agency [EPA]
National Institutes of Environmental Health Sciences [NIEHS]
National Toxicology Program [NTP]
U.S. Food and Drug Administration [FDA]
The CHRM1 is a muscarinic receptor. This receptor plays a crucial role in learning and memory processes and has long been identified as a promising therapeutic target for the improvement of cognitive decline in Alzheimer's disease (AD). The CHRM1-CHO cell line stably expressing human muscarinic acetylcholine receptor M1 (CHRM1) can be used for screening agonists and antagonists of interactions between CHRM1 and its ligands. The CHRM1-CHO Calcium Flux Assay is a homogeneous fluorescence-based assay for detecting the intracellular calcium level using FDSS kinetic plate reader system.
Tox21 Assay Protocol Summary:
CHRM1-CHO cells were dispensed at 1000 cells/3uL/well in 1536-well black-clear bottom plates using a Multidrop Dispenser. After the assay plates were incubated at a 37 C/5% CO2 incubator for 18 h, 3 uL of Dye Loading Buffer was transferred to the assay plate by a Flying Reagent Dispenser. The assay plates were incubated at 37 C for 1h. For antagonist mode, 23 nL of compounds dissolved in DMSO, positive controls or DMSO only was transferred to the assay plate by a pin tool. After 5 min incubation at room temperature, 1.5 uL of acetylcholine at 50nM was added to each well. The fluorescence intensity in the plates was measured using FDSS 7000EX kinetic plate reader for 3 min at 1 sec intervals. Each test compound was measured at 15 concentrations in three independent runs.
`O=CC=O`: the Potency entry was “inactive”.
Next, `Nc1ccc([N+](=O)[O-])cc1`: “inactive”; `COc1cc(Cl)c(OC)cc1Cl`: “inactive”; `CCCCn1cc[n+](C)c1` (tested in a mixture with another compound): “inactive”.
For `CCC(=O)C(CCN(C)C)(c1ccccc1)c1ccccc1`, the Potency is 11.6 µM (active).
`OC(c1ccc(F)cc1)(c1cncnc1)c1ccccc1Cl` (stereo not given): the Potency entry is “inactive”.
Next, `CSSC`: “inactive”; `CC(=O)c1cc2c(cc1C)C(C)(C)C(C)CC2(C)C` (stereo not given): “inactive”; `CC(Oc1ccc(Oc2ncc(C(F)(F)F)cc2Cl)cc1)C(=O)O` (stereo not given): “inactive”.
Next, `Cc1cc(C(C)(C)c2ccc(O)c(C)c2)ccc1O`: “inactive”; `CC(C)[C@@H](C(=O)O[C@@H](C#N)c1cccc(Oc2ccccc2)c1)c1ccc(Cl)cc1`: “inactive”; `Cc1ccc([N+](=O)[O-])[c]2c1[O][Hg]2`: “inactive”.
For `CCCCCCBr` the value was “inactive”; for `O=[N+]([O-])c1cc(Cl)c(Cl)cc1Cl`, “inactive”.
Turning to `CC(O)C(=O)[O][Hg][c]1ccccc1` (stereo not given), the Potency result is “inactive”.
Next, `CCC/C(=N\OCC)C1=C(O)CC(CC(C)SCC)CC1=O` (stereo not given): “inactive”; `CCC1CCC(=O)O1` (stereo not given): “inactive”.
For `COc1ccc2c(C(=O)c3ccc(Cl)cc3)c(C)n(CC(=O)O)c2c1` the value was “inactive”.
`CCCCCCCCCCCCCC[P+](CCCCCC)(CCCCCC)CCCCCC` (tested in a mixture with another compound): the Potency entry was “inactive”.
Regarding `Cc1cc(C)c(C2=C(OC(=O)CC(C)(C)C)C3(CCCC3)OC2=O)c(C)c1`, the Potency result is “inactive”.
For `O=C1CN=C(c2ccccc2)c2cc(Cl)ccc2N1CC1CC1` the value was “inactive”; for `CCCCC(O)(Cn1cncn1)c1ccc(Cl)cc1Cl` (stereo not given), “inactive”.
For the compound `COP(=S)(OC)Oc1c(Cl)cc(C)cc1Cl`, the Potency entry was “inactive”.
For `CCC(C)(C)C(=O)OC1=C(c2ccc(Cl)cc2Cl)C(=O)OC12CCCCC2` the value was “inactive”; for `Cc1nnc2n1-c1sc(CCC(=O)N3CCOCC3)cc1C(c1ccccc1Cl)=NC2`, “inactive”.
Next, `O=C(O)CBr`: “inactive”.
Next, `CN/C(=N\[N+](=O)[O-])NCC1CCOC1` (stereo not given): “inactive”; `O=C(NC(=O)c1c(F)cccc1F)Nc1cc(Cl)c(OC(F)(F)C(F)F)c(Cl)c1`: “inactive”; `CC(Cl)C(C)Cl` (stereo not given): “inactive”.
In the case of `CCOC(=O)[C@]1(c2ccccc2)Oc2ccccc2[C@@H]1N`, the Potency is 8.4 µM (active).
With `CCCSP(=S)(OCC)Oc1ccc(SC)cc1` (stereo not given), the Potency result was “inactive”.
For `CN(C)C(=O)Nc1cccc(OC(=O)NC(C)(C)C)c1` the value was “inactive”; for `Nc1ccccc1C(=O)Oc1ccc2ccccc2c1`, “inactive”; for `CC(C)(N)Cc1ccc(Cl)cc1`, “inactive”.
On to `CC(Cc1ccc(O)cc1)NCC(O)c1cc(O)cc(O)c1` (stereo not given), for which the Potency entry is “inactive”.
For `COP(=O)(OC)OC(Br)C(Cl)(Cl)Br` (stereo not given) the value was “inactive”; for `C=C(C)CN(CC)c1c([N+](=O)[O-])cc(C(F)(F)F)cc1[N+](=O)[O-]`, “inactive”; for `O=C=Nc1ccc(Cl)cc1`, “inactive”.
For `Oc1ccc(I)cc1` the value was “inactive”; for `CCCCOC(=O)c1ccccc1N`, “inactive”.

The record behind these values is PubChem BioAssay (Tox21).
